PubChem BioAssay (NCI)
This is part of a sample that, as a whole, favours compounds with a hit. Of some 83,000 tested, about 20% had one in any assay.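 Treatment: one concentration, 48 hours, 96-well format. Scoring: percent growth, with anything below 10 considered active.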 Active and inactive are the calls of the source.

Experiments:
Experiment in all cases: NCI-60 one-dose screen, 48 h (100 = growth as untreated, 0 = no growth, -100 = all killed)
Conditions in all cases: 10 µM unless noted
SK-MEL-2 melanoma = system: SK-MEL-2 melanoma
EKVX NSCLC = system: EKVX NSCLC
SN12C renal = system: SN12C renal
UO-31 renal = system: UO-31 renal
TK-10 renal = system: TK-10 renal
ACHN renal = system: ACHN renal
CAKI-1 renal = system: CAKI-1 renal
A498 renal = system: A498 renal
CCRF-CEM leukemia = system: CCRF-CEM leukemia
MOLT-4 leukemia = system: MOLT-4 leukemia
RPMI-8226 leukemia = system: RPMI-8226 leukemia
OVCAR-8 ovarian = system: OVCAR-8 ovarian
OVCAR-5 ovarian = system: OVCAR-5 ovarian
OVCAR-4 ovarian = system: OVCAR-4 ovarian
SK-OV-3 ovarian = system: SK-OV-3 ovarian
IGROV1 ovarian = system: IGROV1 ovarian
OVCAR-3 ovarian = system: OVCAR-3 ovarian
HS 578T breast = system: HS 578T breast
NCI/ADR-RES ovarian = system: NCI/ADR-RES ovarian
SR leukemia = system: SR leukemia

Measured: growth

CC1Cc2c(N(C)C)ncnc2N(C)c2ccc(O)cc21 (centres undefined)
inactive: SK-MEL-2 melanoma 89.6% | EKVX NSCLC 71.3% | SN12C renal 99% | UO-31 renal 80.2% | TK-10 renal 95.9% | ACHN renal 101% | CAKI-1 renal 70.7% | A498 renal 76.7% | CCRF-CEM leukemia 85.3% | MOLT-4 leukemia 75.6% | RPMI-8226 leukemia 82.9% | OVCAR-8 ovarian 103% | OVCAR-5 ovarian 99.4% | OVCAR-4 ovarian 84.6% | SK-OV-3 ovarian 86% | IGROV1 ovarian 93.6% | OVCAR-3 ovarian 88.8% | HS 578T breast 76.2% | NCI/ADR-RES ovarian 84.2%

O=P([O-])(O)OP(=O)([O-])O.[NH-][C@H]1CCCC[C@@H]1[NH-].[OH-].[OH-].[Pt+4]
inactive: SK-MEL-2 melanoma 117% | EKVX NSCLC 100% | SN12C renal 105% | UO-31 renal 96.6% | TK-10 renal 102% | ACHN renal 86.3% | CAKI-1 renal 94.8% | A498 renal 81.7% | CCRF-CEM leukemia 98.4% | MOLT-4 leukemia 87.8% | SR leukemia 91.3% | RPMI-8226 leukemia 97.8% | OVCAR-8 ovarian 101% | OVCAR-5 ovarian 95.2% | SK-OV-3 ovarian 106% | IGROV1 ovarian 108% | OVCAR-3 ovarian 111% | HS 578T breast 109% | NCI/ADR-RES ovarian 103%

C=CCc1cc(Cl)cc2c(OC(C)=O)c(C(C)=O)c(-c3ccccc3)nc12
inactive: SK-MEL-2 melanoma 112% | EKVX NSCLC 75.5% | SN12C renal 99.5% | UO-31 renal 78.2% | TK-10 renal 114% | ACHN renal 102% | CAKI-1 renal 87.5% | A498 renal 110% | CCRF-CEM leukemia 104% | MOLT-4 leukemia 101% | RPMI-8226 leukemia 97.4% | OVCAR-8 ovarian 113% | OVCAR-5 ovarian 111% | OVCAR-4 ovarian 100% | SK-OV-3 ovarian 99.9% | IGROV1 ovarian 82.3% | OVCAR-3 ovarian 107% | HS 578T breast 102% | NCI/ADR-RES ovarian 119%

CC/C=C\C[C@H](O)C/C=C1/C(=O)C(Cl)=C[C@@H]1C/C=C\CCCC(=O)O
inactive: SK-MEL-2 melanoma 54% | EKVX NSCLC 63.9% | SN12C renal 22.8% | UO-31 renal 64.2% | TK-10 renal 78.9% | ACHN renal 45.3% | CAKI-1 renal 79.1% | A498 renal 134% | MOLT-4 leukemia 40.5% | SR leukemia 10.9% | RPMI-8226 leukemia 14.7% | OVCAR-8 ovarian 10.9% | OVCAR-5 ovarian 97.1% | SK-OV-3 ovarian 99.7% | IGROV1 ovarian 82.7% | OVCAR-3 ovarian 28.9% | HS 578T breast 75.9% | NCI/ADR-RES ovarian 57.1%
active: CCRF-CEM leukemia 2.58%

COC(=O)CCCCN=Cc1c(O)c(O)c(C(C)C)c2cc(C)c(-c3c(C)cc4c(C(C)C)c(O)c(O)c(C=NCCCCC(=O)OC)c4c3O)c(O)c12
inactive: SK-MEL-2 melanoma 17.3% | EKVX NSCLC 14.4% | SN12C renal 16.1% | UO-31 renal 14.7% | TK-10 renal 12.6% | ACHN renal 13.4% | CAKI-1 renal 50.8% | A498 renal 12.2% | CCRF-CEM leukemia 18.4% | MOLT-4 leukemia 14.4% | RPMI-8226 leukemia 17.7% | OVCAR-8 ovarian 16.4% | OVCAR-5 ovarian 17.8% | OVCAR-4 ovarian 13.7% | SK-OV-3 ovarian 40.1% | IGROV1 ovarian 26.4% | OVCAR-3 ovarian 14.3% | NCI/ADR-RES ovarian 52.8%
active: HS 578T breast 9.48%

Cc1ccc2c(c1)C(C)Cc1c(N(C)C)ncnc1N2C (centres undefined)
active: A498 renal -9.12% | HS 578T breast 6.88%
inactive: SK-MEL-2 melanoma 30% | EKVX NSCLC 27.2% | SN12C renal 44.9% | UO-31 renal 59.1% | TK-10 renal 14.1% | ACHN renal 53.3% | CAKI-1 renal 35.2% | CCRF-CEM leukemia 21.4% | MOLT-4 leukemia 30.6% | RPMI-8226 leukemia 32.4% | OVCAR-8 ovarian 51% | OVCAR-5 ovarian 83.9% | OVCAR-4 ovarian 61.1% | SK-OV-3 ovarian 35.1% | IGROV1 ovarian 59.5% | OVCAR-3 ovarian 14% | NCI/ADR-RES ovarian 28.5%

COc1cc(/C=C/C(=O)c2ccccc2O)ccc1OCCCOc1cc2c(cc1OC)C(=O)N1CCC[C@H]1C=N2
active: SK-MEL-2 melanoma -61.1% | SN12C renal 6.22% | UO-31 renal -54.5% | TK-10 renal -27.9% | ACHN renal -13.8% | CAKI-1 renal -35.3% | A498 renal -68.4% | CCRF-CEM leukemia 5.24% | MOLT-4 leukemia -11.2% | SR leukemia -13.8% | RPMI-8226 leukemia -21.7% | OVCAR-5 ovarian 0.483% | IGROV1 ovarian -65.8% | OVCAR-3 ovarian -3.51%
inactive: EKVX NSCLC 19.7% | OVCAR-8 ovarian 18.1% | SK-OV-3 ovarian 33.1% | HS 578T breast 37.8% | NCI/ADR-RES ovarian 19.3%

CC1CCc2c(sc(NC(=O)CSc3nnc4ccccn34)c2C(N)=O)C1 (centres undefined)
inactive: SK-MEL-2 melanoma 48.4% | EKVX NSCLC 150% | SN12C renal 102% | UO-31 renal 110% | TK-10 renal 179% | ACHN renal 96.7% | CAKI-1 renal 95.7% | A498 renal 133% | CCRF-CEM leukemia 101% | MOLT-4 leukemia 108% | RPMI-8226 leukemia 119% | OVCAR-8 ovarian 109% | OVCAR-5 ovarian 99.7% | OVCAR-4 ovarian 114% | SK-OV-3 ovarian 131% | IGROV1 ovarian 33.8% | OVCAR-3 ovarian 104% | HS 578T breast 114% | NCI/ADR-RES ovarian 118%

CCN(Cc1ccc(CN(CC)C(=O)C(Br)Br)cc1)C(=O)C(Br)Br
active: OVCAR-3 ovarian 8.57%
inactive: SK-MEL-2 melanoma 76.9% | EKVX NSCLC 31.3% | SN12C renal 48.9% | UO-31 renal 52.2% | TK-10 renal 48.1% | ACHN renal 12.1% | CAKI-1 renal 28.3% | A498 renal 38.3% | CCRF-CEM leukemia 24.9% | MOLT-4 leukemia 34.2% | RPMI-8226 leukemia 14.2% | OVCAR-8 ovarian 20.4% | OVCAR-5 ovarian 71.1% | OVCAR-4 ovarian 32.1% | SK-OV-3 ovarian 79.8% | IGROV1 ovarian 46.4% | HS 578T breast 38.1% | NCI/ADR-RES ovarian 39.7%

CC1Cc2c(N(C)C)ncnc2N(C)c2ccc(Cl)cc21 (centres undefined)
active: A498 renal -12.5% | OVCAR-3 ovarian 5.13% | HS 578T breast -1.26%
inactive: SK-MEL-2 melanoma 27.3% | EKVX NSCLC 29.3% | SN12C renal 47.9% | UO-31 renal 59.4% | TK-10 renal 31.8% | ACHN renal 47.1% | CAKI-1 renal 25.1% | CCRF-CEM leukemia 18.1% | MOLT-4 leukemia 28.2% | RPMI-8226 leukemia 31.3% | OVCAR-8 ovarian 45.9% | OVCAR-5 ovarian 73.8% | OVCAR-4 ovarian 49.7% | SK-OV-3 ovarian 46.3% | IGROV1 ovarian 57.5% | NCI/ADR-RES ovarian 25.9%

CCC(c1ccc(OC)cc1)C(CC)c1ccc(O)c(CN2CCCC2)c1 (centres undefined)
active: SK-MEL-2 melanoma -37.6% | A498 renal -5.74% | MOLT-4 leukemia 1.69% | SR leukemia -43%
inactive: EKVX NSCLC 11.3% | SN12C renal 23.3% | UO-31 renal 15% | TK-10 renal 54.5% | ACHN renal 39.3% | CAKI-1 renal 32.6% | CCRF-CEM leukemia 19.7% | OVCAR-8 ovarian 36.7% | OVCAR-5 ovarian 63% | OVCAR-4 ovarian 31.7% | SK-OV-3 ovarian 34.5% | OVCAR-3 ovarian 20.3% | HS 578T breast 12.4% | NCI/ADR-RES ovarian 18.7%

CCC(=O)Oc1ccc2c(c1)CC[C@@H]1[C@@H]2CC[C@]2(C)C[C@H](OC(=O)CC)C[C@@H]12
active: A498 renal 7.94%
inactive: SK-MEL-2 melanoma 75.1% | EKVX NSCLC 62.7% | SN12C renal 70.4% | UO-31 renal 71.7% | TK-10 renal 105% | ACHN renal 73% | CAKI-1 renal 64.8% | CCRF-CEM leukemia 74.6% | MOLT-4 leukemia 51.1% | RPMI-8226 leukemia 67% | OVCAR-8 ovarian 87.9% | OVCAR-5 ovarian 98.4% | OVCAR-4 ovarian 79% | SK-OV-3 ovarian 56% | IGROV1 ovarian 77.6% | OVCAR-3 ovarian 68.8% | HS 578T breast 59.7% | NCI/ADR-RES ovarian 54.2%

NC(C(=O)O)C(O)c1ccc(OCc2ccccc2)c(OCc2ccccc2)c1 (centres undefined)
inactive: SK-MEL-2 melanoma 104% | EKVX NSCLC 104% | SN12C renal 107% | UO-31 renal 92.1% | TK-10 renal 104% | ACHN renal 101% | CAKI-1 renal 93.3% | A498 renal 85.3% | CCRF-CEM leukemia 94.6% | MOLT-4 leukemia 98.9% | SR leukemia 92.3% | OVCAR-8 ovarian 99.6% | OVCAR-5 ovarian 101% | SK-OV-3 ovarian 103% | OVCAR-3 ovarian 106% | HS 578T breast 93.4% | NCI/ADR-RES ovarian 93.3%

O=C(Nc1ccc(F)cc1)c1cc([N+](=O)[O-])ccc1O
inactive: SK-MEL-2 melanoma 37% | EKVX NSCLC 77% | SN12C renal 82.4% | UO-31 renal 58.9% | TK-10 renal 81.6% | ACHN renal 73.2% | CAKI-1 renal 67.1% | A498 renal 25.5% | CCRF-CEM leukemia 59.5% | MOLT-4 leukemia 63.3% | SR leukemia 83.7% | RPMI-8226 leukemia 32.4% | OVCAR-8 ovarian 76.2% | OVCAR-5 ovarian 86.1% | OVCAR-3 ovarian 56.1% | HS 578T breast 64% | NCI/ADR-RES ovarian 72.9%

Cc1ccc2c(c1)C(C)Cc1c(ncnc1-n1cnc3ccccc31)N2C (centres undefined)
inactive: SK-MEL-2 melanoma 38.6% | EKVX NSCLC 40.1% | SN12C renal 37.5% | UO-31 renal 40.1% | TK-10 renal 13.8% | ACHN renal 35.4% | CAKI-1 renal 24.6% | CCRF-CEM leukemia 10% | MOLT-4 leukemia 11.7% | RPMI-8226 leukemia 21.8% | OVCAR-8 ovarian 21.3% | OVCAR-5 ovarian 42.8% | OVCAR-4 ovarian 30% | SK-OV-3 ovarian 43.5% | IGROV1 ovarian 37.6% | NCI/ADR-RES ovarian 17%
active: A498 renal -16% | OVCAR-3 ovarian -34.7% | HS 578T breast 8.03%

C=CCOc1ccc(/C(O)=C2\C(=O)C(=O)N(c3nccs3)C2c2ccccc2F)cc1 (centres undefined)
active: IGROV1 ovarian 3.7%
inactive: SK-MEL-2 melanoma 54% | EKVX NSCLC 133% | SN12C renal 103% | UO-31 renal 110% | TK-10 renal 89.1% | ACHN renal 79.4% | CAKI-1 renal 98.7% | A498 renal 73.8% | CCRF-CEM leukemia 131% | MOLT-4 leukemia 98.3% | RPMI-8226 leukemia 136% | OVCAR-8 ovarian 102% | OVCAR-5 ovarian 122% | OVCAR-4 ovarian 81.3% | SK-OV-3 ovarian 109% | OVCAR-3 ovarian 93.5% | HS 578T breast 104% | NCI/ADR-RES ovarian 119%
